Publication PMC10668032, “Altered binding affinity of SIX1-Q177R correlates with enhanced WNT5A and WNT pathway effector expression in Wilms tumor”
Whole data set: some 33,000 sequences, median “e-score” near -0.053, cut for the highest 2% near 0.38. Shown is part of a subset that was picked to be rich in the highest values.

These sequences were tested against T1, SIX1 homeodomain (reference allele) (human, UniProt Q15475 108-198) (assay: universal protein binding microarray; Universal all-10-mer PBM (8x60K, AMADID 030236), 300 nM GST-tagged protein, Alexa Fluor 488 anti-GST; buffer, salt, pH and temperature not stated (as in Berger); high values mean tight binding). Conditions: protein: ivt; tags: N-terminal GST; dsDNA, one strand shown.
T1 sequence: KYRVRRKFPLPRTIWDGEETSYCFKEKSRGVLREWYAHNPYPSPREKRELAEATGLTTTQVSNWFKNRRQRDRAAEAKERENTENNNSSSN
Procedure, shortened: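 Homeodomains fused to GST were made by in vitro transcription/translation and measured by anti-GST western blot with a recombinant GST standard curve. At 300 nM final concentration, they were applied in duplicate to universal 'all 10-mer' protein binding microarrays (8×60K format).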

Sequence | binding signal [E-score]
ATCATTGC | 0.244 ± 0.0146
GGAGATCA | 0.386 ± 0.0139
GGTATTAC | 0.385 ± 0.0216
TGATCCAA | 0.324 ± 0.0147
TATCTCAA | 0.329 ± 0.0572
CATCCCGA | 0.175 ± 0.0394
GACCTATC | 0.269 ± 0.00861
TCACATGA | 0.166 ± 0.0132
GCGTATTA | 0.161 ± 0.0688
CTCATACC | 0.171 ± 0.00583
AAAATATC | 0.154 ± 0.121
ATCATCCA | 0.275 ± 0.0117
GGTTATAC | 0.261 ± 0.0421
GCCAATAC | 0.16 ± 0.00361
ATGCGATC | 0.309 ± 0.0257
ATACTTTC | 0.16 ± 0.145
GGTAGATA | 0.336 ± 0.0074
GTGTGTGA | 0.174 ± 0.0383
CAGGTAGA | 0.15 ± 0.00481
TAATATTA | 0.161 ± 0.0729
GAGGTATA | 0.365 ± 0.0614
GATATCTA | 0.392 ± 0.0618
AGACCATA | 0.19 ± 0.0814
CAGTATAG | 0.178 ± 0.0386
TATCGGAA | 0.368 ± 0.0234
ATTGTATA | 0.308 ± 0.00631

Sequence | binding signal [E-score]
CTATACGC | 0.215 ± 0.0251
GGACACCA | 0.3862 ± 0.00187
ACACGATA | 0.384 ± 0.0253
GGTATACA | 0.3843 ± 0.00371
ACACGGCT | 0.2 ± 0.00761
ATGATCAT | 0.246 ± 0.029
GTATTAAC | 0.272 ± 0.0619
CGATACTA | 0.424 ± 0.0171
CGGACACC | 0.3658 ± 0.00136
AAGTGATA | 0.397 ± 0.0754
GATAGGTA | 0.325 ± 0.00657
GATCCGGC | 0.3929 ± 0.00159
CTGGATCA | 0.326 ± 0.0378
CAGGTATC | 0.4642 ± 0.00145
ACGCATCT | 0.169 ± 0.0233
CGATATAA | 0.243 ± 0.0501
CCTATCAC | 0.387 ± 0.0097
GATTAGAA | 0.184 ± 0.0514
CGGTATAG | 0.216 ± 0.0268
ATGATATC | 0.476 ± 0.0196
GTGGACAC | 0.182 ± 0.0385
ATCTGGGA | 0.196 ± 0.00724
CGTAGATA | 0.23 ± 0.0417
CCTACTCA | 0.161 ± 0.0165
CTTAGATA | 0.19 ± 0.0471
GTATCATA | 0.471 ± 0.013

Sequence | binding signal [E-score]
ACACCTAT | 0.26 ± 0.021
CGGGATAC | 0.408 ± 0.0263
ATGATCAG | 0.229 ± 0.031
ATTATATG | 0.182 ± 0.0439
ATACTTAG | 0.205 ± 0.0528
CTATGGTA | 0.305 ± 0.0461
CTTATACC | 0.275 ± 0.0521
AAACGGAT | 0.364 ± 0.0337
GTATATAC | 0.316 ± 0.0323
CGCGATCA | 0.272 ± 0.00455
AAATGAGA | 0.16 ± 0.0635
GATACCAA | 0.4303 ± 0.00174
ACCGGTAT | 0.37 ± 0.0044
AATACCGC | 0.386 ± 0.0176
ATAGCCAA | 0.218 ± 0.0447
ACCGCTAT | 0.216 ± 0.0322
CCCTTGGA | 0.213 ± 0.00655
GGGAGATA | 0.3342 ± 0.000849
CCCGGAGA | 0.169 ± 0.0421
ATGATCGC | 0.265 ± 0.0383
ATCCCATC | 0.297 ± 0.0291
GAGTAGAC | 0.214 ± 0.0128
AGGCGTAT | 0.318 ± 0.00622
GACGATCC | 0.387 ± 0.0391
CTATCGCC | 0.179 ± 0.0265
AGCCGGTA | 0.169 ± 0.00673

Sequence | binding signal [E-score]
AGAGGTAT | 0.399 ± 0.0394
ATCACCGG | 0.291 ± 0.0263
CCGGGTAG | 0.162 ± 0.0432
CATCCACG | 0.183 ± 0.0475
TATCAATA | 0.407 ± 0.0444
CGGATTGC | 0.23 ± 0.0242
GGGACACC | 0.341 ± 0.0406
ATAACATC | 0.165 ± 0.0558
CAATGACA | 0.198 ± 0.0712
CATTATCC | 0.326 ± 0.00937
CACGATCC | 0.342 ± 0.0744
CTATCAAA | 0.258 ± 0.141
AGCCGGCT | 0.1726 ± 0.000438
AATATCAT | 0.381 ± 0.0478
CTTTGATA | 0.331 ± 0.0715
AAGTATTA | 0.254 ± 0.109
TAGGATAA | 0.21 ± 0.0705
ATACGATA | 0.419 ± 0.0297
AGGTGATA | 0.418 ± 0.0434
GATGATCC | 0.45356 ± 0.000438
ACATATAC | 0.244 ± 0.0208
GATCGCAC | 0.253 ± 0.0507
CGATAGGA | 0.26 ± 0.0286
AGGGGCGG | 0.174 ± 0.127
AGATACAA | 0.168 ± 0.0186
CCTGGATA | 0.313 ± 0.0384

Sequence | binding signal [E-score]
GACCCCGA | 0.162 ± 0.0961
AATACCAC | 0.33 ± 0.0283
CGGATCAG | 0.443 ± 0.0116
CTGGGGTC | 0.164 ± 0.0399
AACGTATC | 0.385 ± 0.067
CGTATATA | 0.253 ± 0.0289
ATCACGCA | 0.203 ± 0.00725
AGAGATCG | 0.25548 ± 0.000134
CCGGGAGA | 0.177 ± 0.081
GTGTCAAC | 0.287 ± 0.0231
CCATCTCG | 0.166 ± 0.114
TAACACCA | 0.299 ± 0.0116
GCAGGAGA | 0.153 ± 0.0104
CCGATCTA | 0.2622 ± 0.00225
CGCGATAC | 0.458 ± 0.000728
CGTATTCA | 0.265 ± 0.0108
GCCCCTCC | 0.158 ± 0.185
CAGATCAA | 0.298 ± 0.00526
ATATGTGC | 0.241 ± 0.0491
CGGTATAA | 0.294 ± 0.0192
ATCCCTCG | 0.337 ± 0.0323
CTACAGTA | 0.152 ± 0.00721
ACGATCAG | 0.1967 ± 0.000827
ATCAATGC | 0.163 ± 0.0171
ATACCCCA | 0.43 ± 0.00878
CATGATCC | 0.394 ± 0.00778

Sequence | binding signal [E-score]
CGAGTATC | 0.435 ± 0.0231
GTATGATA | 0.426 ± 0.00336
AATGATAT | 0.44 ± 0.0479
AGACACCA | 0.329 ± 0.0244
CCGCCATA | 0.209 ± 0.0131
ACGCTATC | 0.296 ± 0.0306
CCCTGATA | 0.36 ± 0.00422
CTGATATC | 0.465 ± 0.0148
CAAGTATC | 0.378 ± 0.0659
ATACTTCC | 0.241 ± 0.0829
ATATCGAC | 0.379 ± 0.00832
GATGTATA | 0.306 ± 0.0136
ATGAGATG | 0.243 ± 0.00629
CAGATCGC | 0.284 ± 0.0237
ATCGCCTA | 0.232 ± 0.0537
CGGGTATA | 0.365 ± 0.00269
AATACCGT | 0.318 ± 0.04
GGGGCGGA | 0.159 ± 0.113
GACATATC | 0.386 ± 0.0597
CCGGAGAC | 0.184 ± 0.00939
GTATCCAC | 0.3951 ± 0.00369
GGGTATGA | 0.27 ± 0.0161
CAGGATCC | 0.354 ± 0.0257
CGGTATTA | 0.368 ± 0.031
CCCTTCTC | 0.274 ± 0.0318
ATACTGCC | 0.3133 ± 0.000361

Sequence | binding signal [E-score]
CCACGATA | 0.324 ± 0.0401
ACTTACCG | 0.152 ± 0.00235
GATCCTGA | 0.301 ± 0.0202
ATTTATAC | 0.22 ± 0.116
CGGGATGA | 0.159 ± 0.0157
CAATATCC | 0.37 ± 0.00402
TATCAGAA | 0.354 ± 0.0409
CCGATCGG | 0.319 ± 0.0282
ACACCGTG | 0.277 ± 0.0223
CCGTATTC | 0.177 ± 0.00726
ACATGAGA | 0.183 ± 0.0219
AGTAATAT | 0.236 ± 0.0691
GTGTTATA | 0.219 ± 0.0623
CTATCGGA | 0.289 ± 0.00216
AATTAATA | 0.191 ± 0.0409
CATCCGCC | 0.237 ± 0.0769
ATGCGATA | 0.394 ± 0.037
ACGATACC | 0.4766 ± 0.000912
AGACCCCG | 0.23 ± 0.085
ATGAAACC | 0.242 ± 0.0415
